A number with no mark means an inactive call. The call rests on the fitted dose curve; in most records, active means well fitted inhibition curve with a large enough effect; inconclusive means small, poorly fitted or top-dose-only effect; inactive means flat fitted curve, though single readings scatter. Where a SMILES comes first, the peptide text is derived from it. The star is where a group is joined. Cbz = O=C(OCc1ccccc1)*; CH2Cl = ClC*
The compounds below were run on Nanoluciferase (engineered Oplophorus gracilirostris luciferase) (assay: Primary Nanoluciferase (NLuc) qHTS assay for identification of artifact compounds. (AID 1845222)). Details: NLuc-conditioned medium, Nano-Glo luminescence, 5 min; series mostly up to 54.1 µM; activity, negative = inhibition: at the top concentration.
Text: PI: Alexander Tropsha Ph.D.
UNC Eshelman School of Pharmacy
University of North Carolina, Chapel Hill, North Carolina
Hits from high-throughput screening (HTS) of chemical libraries are often false positives due to their interference with the assay detection technology. In response to this problem, we generated the largest publicly available library of chemical liabilities and developed a free webtool to predict HTS artifacts, both of which are described herein. More specifically, we generated, curated, and integrated HTS datasets for thiol reactivity, redox activity, and luciferase (firefly and nano) activity. Using these curated datasets, we developed and validated several Quantitative Structure-Interference Relationship (QSIR) models to predict nuisance behavior. […] These models were employed for virtual profiling of the National Center for Advancing Translational Science's (NCATS) in-house library, and 256 compounds for each assay were selected for the experimental validation of nuisance behavior. The BA for these external predictions ranged from 58 to 78% for compounds within the applicability domains of the models. […] The models developed in this study, along with aggregation models previously developed by our group (SCAM Detective) were implemented in "Liability Predictor," an online tool which may be used as part of chemical library design or for triaging HTS hits. Both the models and the curated datasets are publicly available at https://liability.mml.unc.edu/.
SEQUENCE No. (e.g., 1, 2, 3, etc.); […] (e.g., Cells, Incubation, Reagent, etc.); VALUE; DESCRIPTION.
1; Reagent; 2 uL; Nanoluciferase media.
2; Compounds and control; 16 nL; Kalypsis pin tool (Wako USA) equipped with a 1536-well pin head.
4; Reagent; 2 uL; Luciferase enzyme.
6; Detection; Luminescence, ViewLux microplate reader.
NOTES (numbers refer to Sequence numbers above)
1. Medium was collected from the culture flasks of NLuc-expressing S16 cells (80% confluent) prior to cell plating, filtered through a 0.22um filter, and frozen at -20C prior to use. Media was diluted (1:55) and 2 uL was dispensed into all wells of a 1536-well assay plate (solid-bottom white plate; Greiner Bio One, Monroe, NC).
2. A Wako Pin-tool (Wako Automation, Richmond, VA) was used to transfer 16 nL of compounds (consisting of 7-plates in qHTS format, final concentration range 18.3 nM to 114 uM) or control Cilnidipine (final concentration range 623 nM to 80 uM).
3. 15 min. incubation at room temperature protected from light.
4. 2 uL of NLuc substrate (1:100 in Nano-Glo luciferase buffer; Nano-Glo luminescence assay, Promega, Madison, WI) was dispensed for a final assay volume of 4 uL.
5. Plates were centrifuged (121xg, 15 seconds) and incubated for 5 minutes.
6. Samples were read for luminescence on a ViewLux CCD imager (PerkinElmer). Data were normalized to no-enzyme (0% activity) and no-inhibitor (DMSO; 100%) controls and the resulting percent inhibition data were fitted to a 4-parameter Hill equation using NCATS in-house software.
In the case of CO[C@H]1O[C@@H]2O[C@@]3(C)CCC4[C@H](C)CCC([C@H]1C)[C@]42OO3 (stereo not given in full), the “activity, negative = inhibition” value is reported as 0.768%. For C=CCCN1CCC2(CC1)CN(C(=O)c1c(F)cccc1F)c1ccc(Cl)cc12, the “activity, negative = inhibition” value was 2.65%. In the case of CC#CCn1c(N2CCCC(N)C2)nc2c1c(=O)n(Cc1nc(C)c3ccccc3n1)c(=O)n2C (stereo not given), the “activity, negative = inhibition” value is reported as 4.56%. O=C(/C=C/c1ccccc1O)O[C@@H]1O[C@H](CO)[C@@H](O)[C@H](O)[C@H]1O was tested, and the “activity, negative = inhibition” value was 2.52%. With CN(C)C(CCOc1cccc2ccccc12)c1ccccc1 (stereo not given) the “activity, negative = inhibition” value was 0%. C=CC1(C)CC(O)C(C(=C)C(=O)OC)C(O)C1C(=C)CO (stereo not given) was tested, and the “activity, negative = inhibition” value was -0.564%. For c1ccc(-c2cnn3cc(-c4ccc(OCCN5CCOCC5)cc4)cnc23)cc1, the “activity, negative = inhibition” value was -0.0684%. In the case of Cc1nc(N2CCN(C(=O)c3ccco3)CC2)c2c3c(sc2n1)CCCC3, the “activity, negative = inhibition” value is reported as -0.645%. In the case of C=C1C(=O)OC2/C=C(\C)CC/C=C(\C)CC(OC(C)=O)C12 (stereo not given), the “activity, negative = inhibition” value is reported as 2.64%. With C[C@H](Nc1cc2c(-c3ccc4c(c3)OCO4)noc2cn1)c1ccccc1 the “activity, negative = inhibition” value was 3.66%. With C=C(C)C1CC(O)C(C)C12CC(O)C1(C)OC1C2O (stereo not given) the “activity, negative = inhibition” value was 0.514%. In the case of Cc1cc2occ(CN(C)CCN(C)Cc3cn(-c4cccc(C(F)(F)F)c4)c4ccccc34)c(=O)c2cc1C, the “activity, negative = inhibition” value is reported as 3.11%. With CC(O)(C(=O)O)C1CCC2(C)C1CCC1(C)C2CCC2C3(C)CCC(O)C(C)(COC4OC(CO)C(O)C(O)C4O)C3CCC21C (stereo not given) the “activity, negative = inhibition” value was -1.78% [at 25.7 µM]. O=c1[nH]c2cccc(N3CCN(Cc4ccc(-c5ccccc5)cc4)CC3)c2o1 was tested, and the “activity, negative = inhibition” value was 0.796%. In the case of O=C(O)c1cccc(-c2ccc(-c3cn(C(=O)N4CCCCC4Cc4ccccc4)nn3)cc2)c1 (stereo not given), the “activity, negative = inhibition” value is reported as -2.6%. In the case of COc1ccc(CCc2nc3cc(-c4c(C)noc4C)ccc3n2CC(C)N2CCOCC2)cc1Cl (stereo not given), the “activity, negative = inhibition” value is reported as 0.837%. COc1c(CCC(=O)O)cccc1O[C@@H]1O[C@H](CO)[C@@H](O)[C@H](O)[C@H]1O was tested, and the “activity, negative = inhibition” value was 0.147%. With C=C1/C(=C/C=C2\CCC[C@]3(C)[C@@H]([C@H](C)/C=C/[C@H](O)C4CC4)CC[C@@H]23)C[C@@H](O)C[C@@H]1O the “activity, negative = inhibition” value was 0.692%. For NS(=O)(=O)c1ccc(N2CCN(CC[C@@H]3OCCc4ccccc43)CC2)cc1, the “activity, negative = inhibition” value was -4.14%. COc1ccc2[nH]c(=O)c3c(c2c1)OC(C)(C)C=C3 was tested, and the “activity, negative = inhibition” value was -4.83%. For Oc1cccc(C2NC(=S)Nc3cccc(F)c32)c1 (stereo not given), the “activity, negative = inhibition” value was -4.94%. With COc1cc(O)cc(OC2OC(CO)C(O)C(O)C2O)c1 (stereo not given) the “activity, negative = inhibition” value was 3.39%. For O=C(NC1CCC1)c1ccc(C#Cc2cccc(F)c2)nc1, the “activity, negative = inhibition” value was -2.05%. In the case of C[C@@H]1CC[C@@]23CC[C@]4(C)[C@@](C=CC5[C@@]6(C)CC[C@H](O)C(C)(C)C6CC[C@]54C)(OC2=O)C3[C@H]1C (stereo not given in full), the “activity, negative = inhibition” value is reported as -0.361% [at 25.7 µM]. C=C1C(=O)OC2CC(C)=C(C(C)CCCOC(C)=O)C(OC(=O)CC(C)CC)C12 (stereo not given) was tested, and the “activity, negative = inhibition” value was -1.35% [at 25.7 µM]. For C[C@@H]1C[C@H]2O[C@@]3(O[C@@H]2C(C)(C)O)C(O)[C@@]2(C)C4CCC5C(C)(C)[C@@H](O[C@H]6OC[C@H](O)[C@@H](O)[C@@H]6O)CC[C@@]56C[C@@]46CC[C@]2(C)C13 (stereo not given in full), the “activity, negative = inhibition” value was -0.708% [at 25.7 µM]. Compound CC(C)NC(=O)N1CC[C@H](N=C2Nc3cc(F)ccc3N(CC(F)F)c3ccc(Cl)cc32)C1 has an activity, negative = inhibition of 1.94% [at 11.6 µM]. For CC(=O)C1(C)CCC2C3C=C(C)C4=CC(=O)CCC4(C)C3CCC21C (stereo not given), the “activity, negative = inhibition” value was 3.01%. With C=C[C@@]1(C)C=C2C(=O)C(O)=C3[C@](C)(C(=O)O)CC[C@@H]4C[C@]34[C@]2(O)C(=O)C1 the “activity, negative = inhibition” value was -5.23%. CCCN1CCC=C(c2cc(-c3ccc(C)cc3)no2)C1 was tested, and the “activity, negative = inhibition” value was 2.46%. In the case of O=C(NCCCN1CCOCC1)c1cnn2c(-c3ccccc3)cc(-c3ccccc3)nc12, the “activity, negative = inhibition” value is reported as -9.76%. With NC(=O)CCCSc1nc(N)nc(-c2c(Cl)cc3c4c(cccc24)COC3)n1 the “activity, negative = inhibition” value was -1.86%. COc1cc2c(cc1NS(=O)(=O)c1ccc(Br)cc1C)n(C)c(=O)n2C was tested, and the “activity, negative = inhibition” value was 0%. With CC1OC(=O)C[C@@H]2C(C(=O)O)=CO[C@@H](O[C@H]3O[C@H](CO)[C@@H](O)[C@H](O)[C@H]3O)[C@H]12 (stereo not given in full) the “activity, negative = inhibition” value was 0%. In the case of CC(C)C[C@H](NC(=O)CNC(=O)OCc1ccccc1)C(=O)N[C@@H](Cc1ccccc1)C(=O)CCl (Cbz-Gly-Leu-Phe-CH2Cl), the “activity, negative = inhibition” value is reported as -18.6%. With C#CCNCc1cc2cc(OCc3ccccc3)ccc2[nH]1 the “activity, negative = inhibition” value was 0%. For CCC(C)C(=O)Oc1cc(C)ccc1C1(COC(=O)C(C)C)CO1 (stereo not given), the “activity, negative = inhibition” value was -5.86%. CC(=O)OC1CCC2(C)C(CCC3(C)C2CC=C2C4C(C)C(C)CCC4(C)CCC23C)C1(C)C(=O)O (stereo not given) was tested, and the “activity, negative = inhibition” value was 2.58% [at 25.7 µM]. For CC(C)c1noc(C2CCN(c3ncnc(Nc4ccc(S(C)(=O)=O)cc4F)c3[N+](=O)[O-])CC2)n1, the “activity, negative = inhibition” value was -2.09%. In the case of CCN(CC)C(=O)C(c1ccccc1)N1CCN(c2ccc(NC(=O)c3ccccc3-c3cccnc3)cc2F)CC1 (stereo not given), the “activity, negative = inhibition” value is reported as 1.41%.

Reference: PubChem BioAssay (NCATS)
